# Test results as given in PubChem BioAssay.
# A number with no mark means an inactive call.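 The calls were made as follows: active = viability loss from added drug above about 55%, and viability with drug at most 40%, in both replicates (limit read from the data, passing the limit was not always enough); inconclusive = both conditions met in only one replicate; inactive = neither replicate meets both conditions.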
# Assay: reversal of MRP1-mediated doxorubicin resistance, pilot screen, H69AR cells, doxorubicin co-treatment (AID 601)
# Details: H69AR cells + 2 uM doxorubicin, CellTiter-Glo, 72 h; at 10 µM; active compounds read high
row,Compound,differential viability (reversal) [%]
1,Cc1ccc(NCc2nnc(SCC(=O)NCc3ccco3)n2CC2CCCO2)cc1Cl (stereo unspecified),-7.28
2,Cn1nc(-c2ccc(C(=O)N3CCN(c4ccccc4)CC3)cc2)c2ccccc2c1=O,3.5
3,CCc1nnc(NC(=O)CCC(=O)Nc2ccccc2)s1,-2.88
4,COc1cccc(-c2csc3nc[nH]c(=O)c23)c1,16.7
5,COc1cccc(-n2c(SCC(=O)OC(C)C)nnc2-c2cccnc2)c1,4.17
6,CC(=O)c1ccc(NC(=O)CSc2nnc(-c3ccoc3C)n2Cc2ccccc2)cc1,3.91
7,O=C(Nc1ccc2c(c1)C(=O)N(C1CCCCC1)C2=O)C1CCCO1 (stereo unspecified),-1.69
8,CN(Cc1nc(-c2ccncc2)no1)S(=O)(=O)c1ccc(Br)cc1,-4.28
9,O=C(CCCN1C(=O)c2ccccc2C1=O)NCc1cccnc1,2.95
10,Nc1nc(CN2CCOCC2)cs1,3.83
11,O=C1CC(C(=O)Nc2ccccc2)C2(CCCC2)O1 (stereo unspecified),3.1
12,CCC1(CC)C(=O)N(C)C(=O)NC1=NCc1ccccc1,-1.67
13,O=C(CN1C(=O)COc2ccccc21)NCCCN1CCc2ccccc2C1,11.6
14,COc1ccccc1CNC(=O)C1CCN(S(=O)(=O)N2CCCCC2)CC1,1.51
15,CCCN(CCC)CCCNS(=O)(=O)c1ccc2c(c1)oc(=O)n2C,0.825
16,O=C(COC(=O)c1ccc(NS(=O)(=O)c2ccc3c(c2)OCCO3)cc1)NCC1CCCO1 (stereo unspecified),11.2
